The structures appear in SMILES notation. Active and inactive are the calls of the source.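 The calls were made as follows: active = translocation seen by eye under the microscope after immunostaining of patient fibroblasts; inconclusive = translocation result judged unclear; inactive = no translocation seen.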

This test concerns the target Lysosomal alpha-glucosidase (Homo sapiens) (UniProt P10253). As to the kind of experiment: qHTS for Activators of Human alpha-Glucosidase as a Potential Chaperone Treatment of Pompe Disease: Fibroblast Translocation. The conditions noted are these: Pompe patient fibroblasts, GAA immunostaining lysosomal translocation, 6 d. The text has this: Alpha-glucosidase is responsible for hydrolysis of terminal, non-reducing 1,4-linked alpha-D-glucose residues with release of alpha-D-glucose. It is a lysosomal hydrolase that is required for the degradation of a small percentage (1-3%) of cellular glycogen in human. Deficiency of this enzyme results in glycogen-storage disease type II (GSDII), also referred to as Pompe disease, an autosomal recessive disorder. Structurally normal glycogen is accumulated in lysosomes and cytoplasm in affected patients, primarily in muscle tissues. Excessive glycogen storage within lysosomes may interrupt normal functioning of other organelles and leads to cellular injury. In turn, this leads to enlargement and dysfunction of the entire organ involved (eg, cardiomyopathy and muscle weakness). It has reported that the improper folding and trafficking of alpha-glucosidase resulting from the genetic mutations may account for a significant number of Pompe patients. […] We optimized this alpha-glucosidase assay in 1536-well plate format for identifying the novel small molecule inhibitors with the structures other than the sugar analogs in order to develop the new pharmacological chaperones. Validated hits were tested in this fibroblast translocation assay that measures fluorescence through immunostaining Pompe patient derived fibroblasts. NIH Chemical Genomics Center [NCGC] […]
Take `CCCN1CNc2c(c(=O)[nH]c(=S)n2Cc2ccc(OC)c(OC)c2)C1`: the outcome is “active; yes”.

The record behind these values is PubChem BioAssay AID602122 (National Center for Advancing Translational Sciences (NCATS), 2011).
